# Source: PubChem (several laboratories)
# Only some compounds are listed: those with a hit (about 11% of all), similar ones and a draw of the others.
# WT yeast gro inh: growth inhibition of WT yeast, mitochondrial fusion screen; mitochondrial fusion phenotypic screen, WT strain; inhibition, % at 10 µM; 2.1% of 190,000 active; AID 1362; in the data active = inhibition above about 58%; tested in S. cerevisiae
# Autophagy HCS: alters autophagy in cells; MEF GFP-LC3 puncta imaging; test concentration mostly 10 µM; calls only at 10 µM (by protocol); 0.98% of 190,000 active; AID 463193;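 active = percentage of spot-positive cells more than 3 SD above its plate mean, without a fluorescence outlier flag or 80% toxicity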
# Insulin prom inh: TRM-6 insulin promoter activity inhibition; TRM-6 cells (human fetal islet line), insulin promoter-eGFP reporter, imaging; reporter expression induced with tamoxifen; inhibition, % at 2 µM; 0.9% of 130,000 active; AID 1273;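 active = inhibition above the mean plus 3 SD, with well images judged a real hit on visual review, cut at about 60% in these data, passing the limit was not always enough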
# Lmaj promast: inhibitors of Leishmania major promastigote growth; AID 1063; Leishmania major promastigotes, resazurin fluorescence viability; 9% of 200,000 active; inhibition, % at 10 µM; in the data active = inhibition above about 50%;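 also: promastigotes grown with compound for 44 hours at 28 °C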
# Ins promoter up: MIN6 insulin promoter up-regulation | MIN6 insulin promoter-GFP reporter, high-content imaging; active compounds read high | z-score at 5 µM | 0.3% of 190,000 active;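 active = z-score above 3 at 5 µM with at least 500 cells counted in the well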
# Numbers stand for hits; – = inactive; ? = inconclusive; · = no result shown; + = active, no number.
SMILES,WT yeast gro inh,Autophagy HCS,Insulin prom inh,Lmaj promast,Ins promoter up
CCOC(=O)C/C(N)=N/N(C)c1ncc(C(F)(F)F)cc1Cl,–,–,–,–,–
N#Cc1ccccc1NC(=O)CSC1=Nc2ccccc2C2CC=NN12 (configuration not stated),–,–,–,–,–
CCN(CC)C(=O)C(=O)N/N=C/c1ccc(F)cc1,–,–,·,–,–
COC(=O)c1ccccc1NC(=O)N1CCN(C/C=C/c2ccccc2)CC1,–,–,–,–,–
C=CCc1ccc(OCCCCN2CC(C)CC(C)C2)c(OC)c1 (configuration not stated),–,–,–,96,–
Nc1c(C(=O)Nc2ccc(S(=O)(=O)N3CCCC3)cc2)sc2nc3ccc(OC(F)(F)F)cc3cc12,–,+,–,–,–
NC(=O)c1ccc(NC(=O)COC(=O)CCC(=O)c2ccc(Cl)cc2)cc1,–,–,·,–,–
O=C(NNc1ccccc1[N+](=O)[O-])Nc1cccc(Cl)c1,·,·,·,·,–
CNC(=S)N(Cc1ccccc1)Cc1cccnc1,·,·,·,·,–
COc1ccc(/C=C/c2cc(-c3ccc(C)cc3)o[n+]2C)cc1,58,–,·,101,?
O=C(Cc1cccs1)N1CCN=C1SCc1ccccc1Cl,–,–,·,–,–
CCc1nnc(NC(=O)CSc2ncnc3scc(-c4ccc(C)cc4)c23)s1,–,–,·,–,–
CCOc1ccc(NC(=S)NC(C)CCc2ccccc2)cc1 (configuration not stated),61.1,–,·,–,·
N#CCn1c(CCl)nc2ccccc2c1=O,–,–,·,84,–
Cc1cc(C(=O)OCC(=O)N2CCCC2)c2ccccc2n1,–,–,–,–,–
CCOc1ccc2oc(C(=O)NC3CC(C)(C)NC(C)(C)C3)c(C)c2c1,–,–,–,82,–
O=c1c2c(nc3c(-c4cccc(Br)c4)c[nH]n13)CCCC2,–,–,·,99.6,–
CCOC(=O)C1CCCN(CCCc2ccccc2)C1 (configuration not stated),–,–,–,51,–
COc1ccc(-c2c[n+]3c4n2CCCCC4=C(c2ccccc2)C3)cc1,–,–,–,100,–
COc1ccccc1OCCSc1nnc(C)n1-c1ccccc1,–,–,–,73,–
CCCC(C(=O)NC1CCCC1)N(C(=O)Cn1nnc(-c2ccc(C)o2)n1)c1ccccc1OC (configuration not stated),–,–,·,77,–
CC(CC(=O)Nc1cccnc1)c1ccccc1 (configuration not stated),–,–,·,–,–
Cc1ccc(C(=O)Nc2cccc(C(=O)NCc3ccccc3)c2)o1,–,–,·,92,–
O=C1NC(=O)/C(=C/C(=O)N2CCOCC2)S1,–,–,·,–,–
O=C(c1nn2c(C(F)(F)F)cc(-c3ccco3)nc2c1Br)N1CCCc2ccccc21,–,–,–,–,–
SMILES,WT yeast gro inh,Autophagy HCS,Insulin prom inh,Lmaj promast,Ins promoter up
Cc1cc(C(C)(C)C)oc1C(=O)N(CC(=O)NC1CCCC1)Cc1ccccc1Cl,64,–,–,–,–
COc1cc(C(O)P(=O)(OCCC(C)C)c2ccc(N(C)C)cc2)cc(OC)c1OC (configuration not stated),·,·,·,·,–
O=[N+]([O-])c1ccccc1-c1ccc(/C=N/n2cnnc2)o1,–,–,·,–,–
Cc1ccc(Nc2nc(CSc3nnc(-c4ccncc4)n3C)cs2)cc1,–,–,–,–,–
COc1ccccc1NC(=O)c1ccc(CSc2ncccn2)cc1,–,–,·,–,–
O=C(C1CCN(Cc2ccc(F)cc2)CC1)N1CCN(C/C=C/c2ccccc2)CC1,–,–,·,73,–
Cn1cccc1Cc1nnc(SCC(=O)Nc2cccc(F)c2)n1CCc1ccccc1,–,+,·,–,–
O=C(C1CCCO1)N1CCN(C(=S)Nc2ccccc2F)CC1 (configuration not stated),–,–,–,–,–
CCOC(=O)c1ccc(-c2ccc(C3Nc4ccccc4C(=O)N3O)o2)cc1 (configuration not stated),–,–,·,98,–
Cc1ccc(C)c(Nc2nc(N)c3ccccc3n2)c1,–,–,·,98,–
Cc1ccc(C)c(-n2[nH]c3c4c(ccc3c2=O)C(=O)c2ccccc2C4=O)c1,67.1,–,·,–,–
CCOC(=O)N1CCN(C(=O)CNC2CCCCCCC2)CC1,–,–,·,–,·
Cc1[nH]n(-c2nc(-c3ccccc3F)cc(=O)[nH]2)c(=O)c1CCO,–,–,–,–,·
CCCCCCCN1C2=NCCCN2c2ccccc21,–,–,–,70,·
COC(=O)[C@H](Cc1ccccc1)NC(=O)O[C@@H]1C(=O)c2cc(OC)ccc2O[C@H]1c1ccc(OC)c(Br)c1,–,–,–,–,–
Cn1c2ccccc2c(=O)c2c(=O)n(Cc3ccco3)c(-c3ccc(C(C)(C)C)cc3)nc21,·,·,·,·,–
CCOc1ccc(-c2[nH]ncc2Oc2ccccc2OCC)c(O)c1,65,–,–,–,–
Cc1cccc(CN2CCN(CCCc3ccccc3)CC2)c1,–,–,·,96,–
O=C(O)C1CCC(N2C(=O)C3C4CCC(C4)C3C2=O)CC1 (configuration not stated),–,–,·,–,–
COc1cc(O)ccc1/C=N/NC(=O)c1ccc([N+](=O)[O-])cc1,–,–,·,–,–
COc1cc(NC(=O)c2ccco2)c(OC)cc1NC(=O)Nc1ccccc1Cl,–,–,·,72,–
Cc1cccn2c(=O)c3cc(C(=O)NC(C)c4ccccc4)c(=N)n(CCCn4ccnc4)c3nc12 (configuration not stated),·,·,·,·,–
COc1cccc(OC)c1C(=O)NC(=S)Nc1cc(-c2nc3ccccc3[nH]2)ccc1Cl,–,–,–,81,–
Cc1ccc(NC(=O)C(NC2CCCc3ccccc32)c2ccccc2)c([N+](=O)[O-])c1 (configuration not stated),–,–,–,89,–
O=c1c(Cl)c(N2CCN(S(=O)(=O)c3ccccc3)CC2)cnn1-c1ccccc1,–,–,–,–,–
SMILES,WT yeast gro inh,Autophagy HCS,Insulin prom inh,Lmaj promast,Ins promoter up
COc1cc(-c2nnc(CSc3nnc(Nc4ccc(C(C)C)cc4)s3)o2)cc(OC)c1OC,–,–,–,71.4,–
Cc1nn(C)cc1CN1CCCC(C(=O)c2ccc(-c3ccccc3)c(F)c2)C1 (configuration not stated),–,–,·,97.3,–
O=c1[nH]c(CN2CCN(S(=O)(=O)c3ccc(Cl)cc3)CC2)nc2cc(Cl)ccc12,–,–,·,–,–
Cc1ccc(CN2CCN(/N=C/c3ccc(C(F)(F)F)cc3)CC2)c(C)c1,64,–,–,–,–
Cn1c(=O)c(C(=O)Nc2ccccc2S(N)(=O)=O)c(O)c2ccccc21,·,·,·,·,–
COc1cccc(-c2nc(Oc3cc(C)cc(C)c3)c3ccccc3n2)c1O,–,+,·,–,–
COc1ccc(/C=C/C(=O)c2ccc(O)cc2)cc1,–,–,·,–,–
CCOc1ccc(NC2=NC(C(=O)NCc3ccccc3)CC(=O)N2)cc1 (configuration not stated),–,–,·,–,–
O=C(c1ccccc1)N1CCN(C2C3CC4CC(C3)CC2C4)CC1 (configuration not stated),–,–,–,–,–
CCc1ccc(NC(=O)CSCc2nc(N)nc(Nc3ccccc3CC)n2)cc1,–,–,–,–,–
CC(C)CC(COCc1cccc(Cl)c1)N1CCN(C(=O)c2ccc(C(F)(F)F)cc2)CCC1=O (configuration not stated),–,–,–,–,·
